Compounds without any hit were thinned out: in the full panel of roughly 83,000, 20% have a hit.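 In brief: 96-well plates, 48 h treatment, single concentration, percent growth endpoint.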 A number with no mark means an inactive call. Activity calls are given as the source filed them. The calls were made as follows: active = growth percent below 10; inactive = the rest.
system: KM12 colon; test: NCI-60 one-dose screen, 48 h (100 = growth as untreated, 0 = no growth, -100 = all killed); conditions: 10 µM unless noted

Row | Compound | growth
1 | O=C(CCCCCCCCC(=O)Nc1cccc(C2=NCCN2)c1)Nc1cccc(C2=NCCN2)c1 | 95.5%
2 | C[C@]12CC[C@@H]3c4ccc(O)cc4CC[C@H]3[C@@H]1C[C@H](O)C2 | 76.3%
3 | CCCCCCCCCCCCCC1=NCC[N+]1(CCO)Cc1ccccc1 (configuration not stated) | -85.1% (active)
4 | O=C1[C@@H](OS(=O)(=O)CC(F)(F)F)[C@H](c2ccc(F)cn2)N1c1cc2c3ccccc3ccc2c2ccccc12 | 87%
5 | Cc1cc(O)cc(O)c1N=NC1=NCCS1 | 102%
6 | CCN(CC)CC#CCOC(=O)[C@]1(C)CCC[C@]2(C)[C@H]3C[C@H]4C(C(C)C)=C[C@]3(CC[C@H]21)[C@@H]1C(=O)CCC(=O)[C@@H]14 | 51.9%
7 | CC(=O)OCC1OC(OC2C(COC(C)=O)OC(OCCC[S-])C(OC(C)=O)C2OC(C)=O)C(OC(C)=O)C(OC(C)=O)C1OC(C)=O.[Au+].c1ccc(CN2[CH-]N(Cc3ccccc3)C(c3ccccc3)=C2c2ccccc2)cc1 (configuration not stated) | 26.7%
8 | COc1cc(-c2cn(-c3ccc(Cl)c(Cl)c3)c(=O)[nH]2)cc(OC)c1OC | 90.8%
9 | NC(=O)c1ccc2nc3c(n2c1)C(=O)C(=O)c1ccccc1-3 | -50.1% (active)
10 | Nc1c(C(=O)Nc2ccccn2)sc2nc3c(cc12)CCCCCC3 | 14.4%
11 | COc1cccc(NC(=O)Nc2ccc(Oc3ncnc4[nH]c(C)c(C)c34)cc2)c1 | 52.2%
12 | CC(=O)Oc1c2c(nc3c1c1ccccc1n3Cc1ccccc1)-c1ccccc1C2 | 88.7%
13 | CCOC(=O)C(=Cc1c(-c2ccccc2)[nH]c2ccccc12)C(=O)OCC | 24.1%
14 | CCOC(=O)c1c(C)nc2c(c1N)/C(=C/c1cccs1)C(=O)N2c1ccc(OC)cc1 | 70.2%
15 | Cc1ccccc1NC(=O)c1sc2nc(C)c(C(C)O)cc2c1N (configuration not stated) | 27.7%
16 | C#CCN1C(=O)c2ccccc2N(CC#C)C12CCN(Cc1cn(CC(=O)Nc3ccccc3C(N)=O)nn1)CC2 | 88.8%
17 | O=c1nc(-c2ccccc2)c2cc(-c3ccc(N4CCCC4)nc3)ccc2[nH]1 | 56.7%
18 | CC(=O)ON1CCCC(P(=O)(OCOC(=O)C(C)(C)C)OCOC(=O)C(C)(C)C)C1=O (configuration not stated) | -11.5% (active)
19 | O=S(=O)(O)c1ccc(N=NSc2ccc3ccccc3c2)cc1 | 98.6%

Row | Compound | growth
20 | Cc1cccc(C)c1NCc1nnc(-c2ccco2)o1 | 91.6%
21 | CC1(C)Cc2c(Br)c(Br)c(Br)c(OCC(O)CN3CCOCC3)c2O1 (configuration not stated) | 95%
22 | S=c1ssnc1-c1cc2ccccc2o1 | 81.6%
23 | CCCCCCCc1n(Cc2ccc3ccccc3c2)c2ccccc2[n+]1Cc1ccc2ccccc2c1 | -74.9% (active)
24 | Oc1c(CCl)cc(Cl)cc1Cc1cc(Cl)cc(Cc2cc(Cl)cc(CCl)c2O)c1O | 23.2%
25 | Cc1cnc(SCc2ccc(Cl)cc2Cl)nc1Nc1ccc(Cl)c(Cl)c1 | 89.4%
26 | O=C(C[n+]1cccc2cc(Cl)ccc21)c1ccc2c(c1)CCCC2 | 14.7%
27 | COc1ccc(/C=C(/C(=O)N2CCN(Cc3ccccc3)CC2)c2cc(OC)c(OC)c(OC)c2)cc1O | 55.9%
28 | NC(=O)CN1C(=O)c2ccccc2C1=O | 103%
29 | O=C(Nc1nc2ccc(C(F)(F)F)cc2s1)c1cc(Cl)ccc1O | 8.91% (active)
30 | C[C@@H]1C(=O)[C@@H]2C[C@@H](O)[C@@H](O)C[C@]2(C)[C@H]2CC[C@@]3(C)C(=C12)CC[C@@H]3[C@@](C)(O)[C@H](O)CCC(C)(C)O | 114%
31 | O=c1[nH]c(-c2cccc(F)c2)cc2cc(F)ccc12 | 23.6%
32 | COCCOC(=O)COc1ccc(OC)cc1 | 100%
33 | C=C(C)[C@@H]1CC[C@]2(C(=O)N3CCN(C)CC3)CC[C@]3(C)[C@H](CC[C@@H]4[C@@]5(C)C/C(=C/c6ccco6)C(=O)C(C)(C)[C@@H]5CC[C@]43C)[C@@H]12 | 72.5%
34 | N#CCNc1ccc(C(=O)O)cc1 | 105%
35 | OCCNc1nc(NCCO)nc(Nc2ccc(C3=NN(c4cc(Cl)cc(Cl)c4)C(c4ccc(Cl)cc4)C3)cc2)n1 (configuration not stated) | 19.3%
36 | C=C1C(=O)O[C@H]2[C@H]1CC/C(COC(=O)NCc1nc3ccccc3[nH]1)=C\CC[C@@]1(C)O[C@@H]21 | 99.3%
37 | Cc1cccc(C)c1NCc1nnc(-c2ccc(O)cc2)o1 | 97%
